# Target: ORC1
# Assay: pooled miR-30 sensor sort-seq; sequence = guide strand
# Conditions: shRNA
# Further: reference of the scale not given here.
row,Sequence,sensor-assay potency score (higher = more potent)
1,TCAATCAACACAAACTGTCCAA,0.619
2,TTTCGATCCAACAAGGGCCTGC,0.15
3,TTTACTATTACCTAGAAACCGA,-0.315
4,TAGAGTCTGAAATCTCTGCTGC,0.498
5,TCTCGGTGGAACAACCTTCTGT,-0.225
6,TACAGCAGAAACATGCAGCCTC,0.436
7,TCATTTTTCAGATTCGTCGGTA,0.261
8,TTGCACATAGACTTGGTGGGGC,0.793
9,TAAGAGAGTCCAGTCTCTCTGG,-0.254
10,TAGAGGTCGCTTCATTCTGGGC,-1.24
11,TTTTCGAAGCTGCAATTCGGGT,-1.44
12,TTTGGTAGTGCAGTTTTCGATC,-0.734

# Target: ORM2
# Assay: as above
# Conditions: shRNA
row,Sequence,sensor-assay potency score (higher = more potent)
1,TTCTTCTCATCGTCCAGGTAGG,-0.591
2,TTATAGAAGCACTGGTTCTGGC,-0.114
3,TGGACATTCAGGTAACTGGAGT,-0.96
4,TGGAGTTATAGAAGCACTGGTT,-0.607
5,GTGTACATGACATCTGACCTGG,-0.944
6,TAAGGAACAGCAGGTGAGCAAC,-1.17
7,TACATGACATCTGACCTGGGAA,-0.156
8,TTATCCTTTTTCCAGTCGGTGT,-1.32
9,ATCAAGGTCTTGGTGTCCCTAA,-0.929
10,TAGAAGCACTGGTTCTGGCGGG,-0.234
11,TCATCGTCCAGGTAGGAACCAA,-0.639
12,TGTACATGACATCTGACCTGGG,0.548

# Target: OSBP2
# Assay: as above
# Conditions: shRNA
row,Sequence,sensor-assay potency score (higher = more potent)
1,TTGACTTTGGATGAACCCTTGG,-0.284
2,TACACTGTCTTCTGCTTCCCGT,-0.671
3,TAGGAGGACACAGAGAAGGCGG,-0.227
4,TTGATCATAGCATTGGATGTGA,0.46
5,TTGCCCAGCACGAACCAGCGGC,-0.788
6,TTGTGAACAGTTGAGGTGCTCT,-0.621
7,TCTAGTACATTGTCTGCTGAGC,-0.715
8,TTCAGTACTAAATTGAGTGCAT,0.314
9,TTGGAGAACACGTAGTGCGCAG,-0.163
10,TAAGTGGATGGCACCTAGCGGC,-0.606
11,TTCTCTTCCTCCGAGCTGCAGC,-0.929
12,ATCTAGTACATTGTCTGCTGAG,-0.399

# Target: OSBPL11
# Assay: as above
# Conditions: shRNA
row,Sequence,sensor-assay potency score (higher = more potent)
1,TATACTTCATTAAATAGCCATA,-1.62
2,TATCTGAAGTCTGCTAACCCAG,-1.27
3,TTCTTTACCACTTTGGTCTTGC,0.433
4,TTAAGTCTCTTTGTTGTCCTTC,0.3
